Compound activity as filed in PubChem.
Shown are actives, neighbours in structure and some others; about 1.2% of the full set was active somewhere.
RAD52 anneal inh = blocks human RAD52 DNA annealing. AID 651710. inhibition, % at 18.7 µM. recombinant RAD52 DNA annealing, FRET fluorescence. 360,000 compounds, 0.46% hits. P43351;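 active = every replicate showing at least 50% inhibition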
Target sequence (P43351 whole entry, looked up): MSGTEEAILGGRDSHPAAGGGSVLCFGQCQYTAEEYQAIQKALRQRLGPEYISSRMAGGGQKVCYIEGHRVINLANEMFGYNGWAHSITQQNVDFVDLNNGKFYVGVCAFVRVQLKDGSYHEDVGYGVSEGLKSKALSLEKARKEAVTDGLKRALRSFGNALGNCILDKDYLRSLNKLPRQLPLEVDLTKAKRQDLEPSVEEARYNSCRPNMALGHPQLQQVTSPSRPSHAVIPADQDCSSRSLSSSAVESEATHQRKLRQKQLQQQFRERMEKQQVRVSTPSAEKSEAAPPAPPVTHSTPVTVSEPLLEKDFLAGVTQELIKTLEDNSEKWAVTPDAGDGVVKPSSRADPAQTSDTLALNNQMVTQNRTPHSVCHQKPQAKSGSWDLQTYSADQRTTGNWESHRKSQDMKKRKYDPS
RAD54 branch = blocks human RAD54 Holliday junction branch migration | FAM/BHQ fluorescence | inhibition, % at 10.4 µM | 360,000 compounds, 0.14% hits | AID 602329;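 active = mean normalized replicate activity at least 40 and at least half of replicates scoring 40 or more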;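 also: 0% = median of neutral control wells and 100% = median of positive control wells; inhibitors cause a drop in the FAM fluorescence signal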
Casp6 inh = inhibitors of human caspase-6. P55212. 350,000 compounds, 0.53% hits. purified caspase-6, Z-VEID-R110 cleavage fluorescence. inhibition, % at 12.5 µM;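 active = mean inhibition across replicates at least about 35%, with every replicate also reaching that limit, limit read from the data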;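 also: 0% = median of neutral control wells and 100% = no fluorescence left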
Glyco luc inh = N-linked glycosylation inhibition; 360,000 compounds, 0.23% hits; reporter increase, % at 12.5 µM; D54 ERlucT glycosylation luciferase reporter, 24 h; percent of 100 nM tunicamycin response;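 active = mean luciferase reporter signal, scaled so untreated is 0 and the glycosylation-blocking control 100, at or above a set limit in every replicate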;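 also: luciferase carries N-glycosylation sites so blocking glycosylation raises the light; 0% = median of neutral control wells and 100% = median of 100 nM tunicamycin wells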
NSD2 inh = NSD2 (human) methyltransferase inhibition. NSD2 peptide methylation, AlphaScreen, 120 min. 310,000 compounds, 0.54% hits. O96028. AID 743445. inhibition, % at 12.5 µM; in the data active = inhibition above about 50%
RAD52 DNA ctr = DNA binding artifact in RAD52 counter-screen. shares compounds with RAD52 anneal inh. Salmon sperm DNA/acridine orange FP displacement. AC50, µM. 1,000 compounds, 8% hits. AID 652128;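 active = fitted half-maximal concentration for signal loss at or below twice the highest dose tested, in every separate run, actives reach about 64 µM in these data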
Starred values were filed as active, the others as inactive.

Screening COc1cc2nc(Nc3ccc(C)c(C)c3)nc(N)c2cc1OC returned RAD52 anneal inh 90.5*, RAD54 branch 34.1, Casp6 inh -5.8, Glyco luc inh -6.3, NSD2 inh 3.2 and RAD52 DNA ctr inactive.
Screening Cc1ccc(SCCc2cc[n+](CC(=O)c3ccccc3)cc2)cc1 returned RAD52 anneal inh 53.9*, Glyco luc inh 3.8, NSD2 inh 18.3 and RAD52 DNA ctr inactive.
`COc1ccc(-c2ccc3c(c2)[C@@H]2[C@@H](CCN2C(=O)c2ccncc2)[C@@H](CO)N3C)cc1` gave RAD52 anneal inh 14.7, RAD54 branch 8.5 and Casp6 inh -2.4.
COCC(=O)N1CC2(CCN(S(C)(=O)=O)CC2)c2c(n(C)c3cc(OC)ccc23)[C@H]1CO was read as RAD52 anneal inh 3.7.
`CCOC(=O)C1CCCN(C(=O)c2cc(-c3ccc(F)cc3)nc3ccccc23)C1` (stereo not given) gave RAD52 anneal inh -7.8, RAD54 branch 6.0, Casp6 inh 1.7, Glyco luc inh 1.0 and NSD2 inh -5.3.
O=C(CN1CCOCC1)NCC[C@@H]1CC[C@@H](NC(=O)Cc2ccccn2)[C@@H](CO)O1 was read as RAD52 anneal inh -7.2, RAD54 branch -0.4 and Casp6 inh -0.2.
Screening COc1cc(SC)ccc1C(=O)NCCNC(=O)c1nonc1N returned RAD52 anneal inh -4.7, Casp6 inh 2.2, Glyco luc inh -1.5 and NSD2 inh 0.2.
C[C@@H]1CCCCO[C@@H](CN(C)Cc2ccccc2)[C@@H](C)CN([C@H](C)CO)C(=O)c2cc(NC(=O)CCCN(C)C)ccc2O1 was read as RAD52 anneal inh 20.6, RAD54 branch 3.3 and Casp6 inh 2.8.
Screening CCOC(=O)c1c(CN(C)C)n(C)c2c(O)c(N=NC(N)=O)c3ccc(Br)cc3c12 returned RAD52 anneal inh 101.0*, RAD54 branch 58.0*, Casp6 inh 16.5, Glyco luc inh 28.1*, NSD2 inh 50.0 and RAD52 DNA ctr inactive.
`CCN(CC)CCCNc1nc2ccccc2c2nc(-c3ccncc3)nn12` gave RAD52 anneal inh -80.1, RAD54 branch 109.3*, Casp6 inh -11.9, Glyco luc inh 118.7*, NSD2 inh 41.0 and RAD52 DNA ctr 46.4µM*.
CCN1CCCC(OC(=O)c2cc(-c3ccc(C)cc3)nc3ccccc23)C1 (stereo not given) was read as RAD52 anneal inh 56.7*, Casp6 inh -7.6, Glyco luc inh -6.8, NSD2 inh 0.9 and RAD52 DNA ctr inactive.
O=C(C1CCCCC1)N1CC[C@@H]2[C@H]1c1cc(Br)ccc1N[C@@H]2CO was read as RAD52 anneal inh -20.1, RAD54 branch 4.9 and Casp6 inh 0.4.
`C[C@@]12C(=O)Nc3cc(Cl)ccc3C(=O)N1[C@H]1c3cc(Cl)ccc3OC[C@@H]1[C@@H]2c1ccccc1` gave RAD52 anneal inh -6.4, RAD54 branch -14.6, Casp6 inh 3.8 and Glyco luc inh 22.5.
COc1ccc(C(N)=S)c(OC)c1 was read as RAD52 anneal inh 73.9*, Casp6 inh 2.3, Glyco luc inh 2.0, NSD2 inh -1.4 and RAD52 DNA ctr inactive.
`CCN(CC)CCNC(=O)c1ccc(NC(=O)c2cccc(S(=O)(=O)N3CCc4ccccc43)c2)cc1` gave RAD52 anneal inh 50.1*, Casp6 inh -15.2, Glyco luc inh -5.4, NSD2 inh 6.9 and RAD52 DNA ctr inactive.
Cc1cc2cc(CNC(=O)c3cccc([N+](=O)[O-])c3)ccc2n1C was read as RAD52 anneal inh 53.8*, RAD54 branch 5.6, Casp6 inh 1.6, Glyco luc inh 0.1 and RAD52 DNA ctr inactive.
Screening Brc1ccc(COc2ncnc3ccccc23)cc1 returned RAD52 anneal inh -10.5, Casp6 inh 1.8, Glyco luc inh -0.4 and NSD2 inh -4.1.
Screening C[n+]1c(-c2ccc(C=NNC(=O)c3ccc(C(=O)NN=Cc4ccc(-c5cn6ccccc6[n+]5C)cc4)cc3)cc2)cn2ccccc21 returned RAD52 anneal inh 94.1*, Casp6 inh -186.8, Glyco luc inh 1.6, NSD2 inh 37.7 and RAD52 DNA ctr 26µM*.
For CC(=O)NCCOc1cccc(OCCNC(C)=O)c1 the results were RAD54 branch 6.9 and NSD2 inh -4.6.
`CCN1CCN(C(=O)C2CCN(c3nnc(-n4c(C)ccc4C)s3)CC2)CC1` gave RAD52 anneal inh 57.8*, RAD54 branch 2.8, Casp6 inh -115.0, Glyco luc inh 4.6 and RAD52 DNA ctr inactive.
CN1CCN(CCCNc2nc3ccccc3c3nc(-c4ccccc4)nn23)CC1 was read as RAD52 anneal inh 66.1*, Casp6 inh -116.6, Glyco luc inh 6.5, NSD2 inh 6.0 and RAD52 DNA ctr inactive.
`O=C(C[C@H]1C[C@@H]2c3cc(NC(=O)C4CCC4)ccc3O[C@@H]2[C@@H](CO)O1)NCc1cccc(F)c1` gave RAD52 anneal inh 3.9, RAD54 branch 8.3 and Casp6 inh 0.4.
For O=C(NCc1ccco1)c1ccc(C(=O)NCc2ccco2)s1 the results were RAD54 branch -7.5, Glyco luc inh -4.4 and NSD2 inh -0.6.
`CCN(CC)CCNC(=O)c1ccc(NC(=O)c2cccc(S(=O)(=O)N3c4ccccc4CC3C)c2)cc1` (stereo not given) gave RAD52 anneal inh 40.8, RAD54 branch 9.9, Casp6 inh -182.4, Glyco luc inh -9.7 and NSD2 inh 6.6.
Cc1ccnc(NC(=O)c2cccc(NC(=O)c3ccc(Cl)cc3Cl)c2)c1 was read as NSD2 inh 3.3.
For CCOC(=O)c1cc(NC(=O)N(C(C)C)C2CCCCC2)c(C)nc1C the results were RAD52 anneal inh 95.5*, RAD54 branch -9.8, Casp6 inh 0.8, Glyco luc inh 1.1 and RAD52 DNA ctr inactive.
`COc1cc2nc(Nc3ccc(C)c(Cl)c3)nc(N)c2cc1OC` gave RAD52 anneal inh 73.1*, RAD54 branch -3.9, Casp6 inh 24.4, Glyco luc inh -6.3, NSD2 inh -0.7 and RAD52 DNA ctr inactive.
For COC(=O)c1cc(O)cc(OC)c1C(=O)c1c(O)cc(C)cc1O the results were RAD52 anneal inh -11.9, RAD54 branch 8.5, Casp6 inh 21.1 and Glyco luc inh -3.1.
COc1ccccc1S(=O)(=O)N[C@H]1CC[C@@H](CCNC(=O)C2CCOCC2)O[C@@H]1CO was read as RAD52 anneal inh -0.5, RAD54 branch 1.4 and Casp6 inh -1.9.
Screening CN(C)c1cccc2cccc(N(C)C)c12 returned RAD52 anneal inh 93.4*, RAD54 branch -4.1, Casp6 inh 22.2, Glyco luc inh 3.9, NSD2 inh 3.9 and RAD52 DNA ctr inactive.
Screening COc1cc2c(cc1OC)-c1cc3ccc(OC)c(OC)c3c[n+]1CC2 returned RAD52 anneal inh 79.7*, RAD54 branch 59.9*, Casp6 inh 5.1, Glyco luc inh 1.7 and RAD52 DNA ctr inactive.
